Rows were chosen to be rich in hits. Some 21% of all compounds tested hit in one or more screens of this group.
DT40 TDP1 CPT – growth inhibition of DT40 Tdp1-/-;hTDP1 cells with camptothecin (screen for TDP1 inhibitors); 12% of 420,000 active; chicken DT40 Tdp1-/-;hTDP1 cells + 20 nM CPT, ATP luminescence, 48 h; Potency, µM (highest dose often 46.2 µM), hits mostly inhibitors; also: nearly all actives have a fitted effect of over 55% in size
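Chicken DT40 Tdp1-/- cells stably complemented with human TDP1 were seeded at 400 cells/well in medium containing 20 nM camptothecin, exposed to pin-transferred compounds, and grown at 37 °C for at least 48 hr. Viability was read as ATP luminescence.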
Gal4-VP16 FLuc – Gal4-VP16 reporter inhibition counter-screen | Drosophila S2 Gal4-VP16 UAS-luciferase, luminescence, 20 h | Potency, µM (doses to about 53.6 µM), actives largely listed as inhibitors | 3.5% of 310,000 active;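 also: Gal4-VP16 expression switched on by copper sulfate through the metallothionein promoter; nearly all actives have a fitted effect of over 50% in size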
RORgamma inh – ROR gamma (mouse) transcription inhibition; P51450; Drosophila S2 Gal4-RORgamma UAS-luciferase reporter, 20 h; Potency, µM (titrated, usually from 53.6 µM), hits mostly inhibitors; 5.4% of 310,000 active; AID 2551; also: nearly all actives have a fitted effect of over 60% in size
Target sequence (P51450 whole entry, looked up, the tested form may be a part): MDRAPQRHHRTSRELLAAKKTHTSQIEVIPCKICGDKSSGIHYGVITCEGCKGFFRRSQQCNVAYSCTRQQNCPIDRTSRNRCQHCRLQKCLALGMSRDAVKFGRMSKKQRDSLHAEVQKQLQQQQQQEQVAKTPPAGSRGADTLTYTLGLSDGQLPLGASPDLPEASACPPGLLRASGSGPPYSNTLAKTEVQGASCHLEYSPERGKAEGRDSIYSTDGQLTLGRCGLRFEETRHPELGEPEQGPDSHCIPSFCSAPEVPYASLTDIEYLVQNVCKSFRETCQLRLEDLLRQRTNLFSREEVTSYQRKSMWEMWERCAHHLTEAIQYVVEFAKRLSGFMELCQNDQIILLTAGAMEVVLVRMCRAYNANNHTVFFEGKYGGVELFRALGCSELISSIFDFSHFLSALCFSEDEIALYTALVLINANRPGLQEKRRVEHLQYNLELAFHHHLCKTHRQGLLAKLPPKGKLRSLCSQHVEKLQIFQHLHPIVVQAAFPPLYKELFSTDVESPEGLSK
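Using a luciferase readout, inhibitors were identified by reduced reporter activity in Drosophila cells coexpressing a copper-inducible Gal4–ROR gamma fusion and UAS-driven Photinus luciferase, incubated 20 hr after 700 uM copper sulfate.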
DT40 TDP1 no CPT – qHTS for Inhibitors of human tyrosyl-DNA phosphodiesterase 1 (TDP1): qHTS in cells in absence of CPT; DT40 Tdp1-/- hTDP1 cells, no CPT, ATP luminescence, 48 h; Potency, µM (top dose mostly 46.2 µM), actives largely listed as inhibitors; 15% of 420,000 active; AID 686978, 2013; also: nearly all actives have a fitted effect of over 55% in size
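Stably hTDP1-transfected Tdp1-null chicken DT40 cells were treated with library compounds minus camptothecin and grown for at least 48 hr at 37 °C, after which cellular ATP was quantified by luminescence.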
ELG1 DNA repair – blocks ELG1-dependent DNA repair in HEK293T cells | AID 504467 | 2.3% of 330,000 active | HEK293T ELG1-luciferase reporter, luminescence, 16 h; DNA damage induced by 5-fluorouridine | Potency, µM (highest dose often 46.1 µM), usual class: inhibitors; also: nearly all actives have a fitted effect of over 55% in size
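DMSO vehicle served as the neutral condition. Each well held 2,000 cells given 5-fluorouridine plus compound; after 16 hr at 37 °C/5% CO2, ONE-Glo was added and luciferase measured 30 min later.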
IL-1B inflam inh – blocks inflammasome-driven IL-1 beta release; activity change, % at 57.5 µM; 4.7% of 360,000 active; AID 743279; THP-1 LPS/ATP IL-1B secretion, AlphaLISA, 16 h; stronger effect = lower value; in the data active = activity change below about -50%; inconclusive = mostly about -30% to -49%
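Secreted IL-1B measured by AlphaLISA bead assay after 16 h compound exposure of THP-1 cells; compounds (final up to 57.5 uM) added 1 h before LPS (250 ng/mL) and ATP (1.25 mM) stimulation; lower signal means less secretion.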
Hits are given with their value; [ ] = remark or other dose. Unless noted, calls follow the shape of the dose curve; as a rule, active = well fitted curve in the direction sought with a large enough effect; inconclusive = small, poorly fitted or top-dose-only effect, or another doubt; inactive = no such curve, though single readings can be large; an effect the other way counts as inactive or inconclusive.

`COc1cc(OC)c2c(C)cc(=O)oc2c1C(CCN1CCCC(C)C1)c1ccc(N(C)C)cc1` (stereo not given) gave Gal4-VP16 FLuc inactive and RORgamma inh inactive.
`COc1ccc(N2CCN(C(=O)c3ccccc3)CC2)c([N+](=O)[O-])c1` gave DT40 TDP1 CPT inactive, Gal4-VP16 FLuc inactive, RORgamma inh inactive, DT40 TDP1 no CPT inactive, ELG1 DNA repair inactive and IL-1B inflam inh inactive.
COc1ccccc1NS(=O)(=O)c1cccc(C(=O)N/N=C/c2ccccc2OCC(=O)O)c1 was read as DT40 TDP1 CPT inactive, Gal4-VP16 FLuc inactive, RORgamma inh inactive, DT40 TDP1 no CPT inactive, ELG1 DNA repair inactive and IL-1B inflam inh inactive.
Screening COc1ccc(C(=O)Nc2ccc(C)c(S(=O)(=O)N3CCOCC3)c2)cc1S(=O)(=O)N1CCCC1 returned DT40 TDP1 CPT 21µM, DT40 TDP1 no CPT inconclusive and IL-1B inflam inh inactive.
For COc1ccc(OC)c(/C(O)=C/C(=O)C(=O)Nc2cc(C)cc(C)c2)c1 the results were DT40 TDP1 CPT inconclusive, Gal4-VP16 FLuc 17.8µM, RORgamma inh 2.51µM, DT40 TDP1 no CPT 18.4µM, ELG1 DNA repair inconclusive and IL-1B inflam inh inactive.
Screening Cc1nc(NC(=O)c2cc3c(C)nn(-c4ccccc4)c3s2)sc1C(=O)Nc1ccccc1 returned DT40 TDP1 CPT inconclusive, Gal4-VP16 FLuc inactive, RORgamma inh inactive, DT40 TDP1 no CPT 20.6µM, ELG1 DNA repair inactive and IL-1B inflam inh inactive.
Screening COc1ccc(C(C(=O)NC2CCCC2)N(Cc2ccco2)C(=O)c2snc(C(N)=O)c2N)cc1OC (stereo not given) returned DT40 TDP1 CPT inconclusive, Gal4-VP16 FLuc inactive, RORgamma inh inactive, DT40 TDP1 no CPT inactive, ELG1 DNA repair inconclusive and IL-1B inflam inh -59.
C#CCN(C[C@@H](CC(C)C)NC(=O)OC(C)(C)C)S(=O)(=O)c1ccc(Br)cc1F was read as DT40 TDP1 CPT inconclusive, DT40 TDP1 no CPT inconclusive and IL-1B inflam inh inactive.
Screening S=c1[nH]nc(-c2cc(-c3ccccn3)nc3ccccc23)o1 returned DT40 TDP1 CPT inconclusive, Gal4-VP16 FLuc inactive, RORgamma inh 5µM, DT40 TDP1 no CPT inconclusive, ELG1 DNA repair inactive and IL-1B inflam inh inactive.
Screening C/C=C(/CC[C@@H](C)[C@H]1CC[C@H]2C3=CC[C@H]4[C@H](C)[C@@H](O)CC[C@]4(C)[C@H]3CC[C@]12C)C(C)C returned DT40 TDP1 CPT inactive and DT40 TDP1 no CPT inactive.
COc1ccccc1OCCSc1nc2ccccc2n1CC(N)=O was read as DT40 TDP1 CPT inactive, Gal4-VP16 FLuc inactive, RORgamma inh inactive, DT40 TDP1 no CPT inactive, ELG1 DNA repair inconclusive and IL-1B inflam inh inactive.
C[C@@H](NC(=O)[C@@H]1CCCN1C(=O)OC(C)(C)C)c1ccccc1 was read as DT40 TDP1 CPT inactive, DT40 TDP1 no CPT inactive and IL-1B inflam inh inactive.
Screening O=C(NC(c1ccc(F)cc1)c1cnccn1)C1CCN(CCOc2ccc(Cl)cc2Cl)CC1 (stereo not given) returned DT40 TDP1 CPT inconclusive and DT40 TDP1 no CPT 16µM.
`Cc1nc2c(C)cccn2c1/C(O)=C1\C(=O)C(=O)N(CCN(C)C)C1c1ccccc1` (stereo not given) gave DT40 TDP1 CPT inactive, Gal4-VP16 FLuc inactive, RORgamma inh inactive, DT40 TDP1 no CPT inactive, ELG1 DNA repair inactive and IL-1B inflam inh inactive.
For C/C(=N\NC(=O)c1ccc(Cl)cc1)c1cccc(NC(=O)c2cccnc2)c1 the results were DT40 TDP1 CPT inconclusive, Gal4-VP16 FLuc inactive, RORgamma inh inactive, DT40 TDP1 no CPT inconclusive, ELG1 DNA repair inconclusive and IL-1B inflam inh -66.
For CC(=O)Nc1ccc(-c2ccnc3c2CC(C(=O)Nc2cccc(Oc4ccccc4)c2)O3)cc1 (stereo not given) the results were DT40 TDP1 CPT inconclusive, DT40 TDP1 no CPT 20.6µM and IL-1B inflam inh inconclusive.
Screening CCN(C(=S)NCc1ccccc1)c1ccccc1 returned DT40 TDP1 CPT inactive, Gal4-VP16 FLuc inactive, RORgamma inh 14µM, DT40 TDP1 no CPT inactive, ELG1 DNA repair inconclusive and IL-1B inflam inh inactive.
`COc1ccc(/C=C/C(=O)OCC(=O)N2c3ccccc3CC2C)c(OC)c1` (stereo not given) gave DT40 TDP1 CPT inconclusive, DT40 TDP1 no CPT 18µM and IL-1B inflam inh inactive.
Screening O=c1c2ccccc2nc(SCc2nnc(-c3ccccc3)o2)n1-c1ccc(F)cc1F returned DT40 TDP1 CPT inconclusive, Gal4-VP16 FLuc inactive, RORgamma inh inactive, DT40 TDP1 no CPT inconclusive, ELG1 DNA repair inactive and IL-1B inflam inh inactive.
For CC1(C)C(=O)OC(c2cccn2-c2ccc([N+](=O)[O-])cc2)C(C)(C)C1=O (stereo not given) the results were DT40 TDP1 CPT 14.6µM, Gal4-VP16 FLuc inactive, RORgamma inh inactive, DT40 TDP1 no CPT 23.1µM, ELG1 DNA repair inactive and IL-1B inflam inh inactive.
For Cc1ccc2nc(NS(=O)(=O)c3cn(C)nc3C)sc2c1 the results were DT40 TDP1 CPT inactive, Gal4-VP16 FLuc 11µM, RORgamma inh 14µM, DT40 TDP1 no CPT inactive, ELG1 DNA repair inconclusive and IL-1B inflam inh inactive.
Screening CCCC(O)(CCN1CCOCC1)c1ccc(Br)cc1 (stereo not given) returned DT40 TDP1 CPT inconclusive, Gal4-VP16 FLuc inactive, RORgamma inh inactive, DT40 TDP1 no CPT inconclusive, ELG1 DNA repair inactive and IL-1B inflam inh inactive.
`COc1ccc(C(O)c2ncc(-c3cccc(OCc4ccccc4)c3)[nH]2)cc1F` (stereo not given) gave DT40 TDP1 CPT inconclusive, DT40 TDP1 no CPT inconclusive and IL-1B inflam inh inactive.
Screening Cc1ccc(C)c(C(=O)N(Cc2nc(-c3ccc(Cl)cc3)no2)C(C)C)c1 returned DT40 TDP1 CPT inconclusive, Gal4-VP16 FLuc inactive, RORgamma inh inactive, DT40 TDP1 no CPT 18.4µM, ELG1 DNA repair 20.6µM and IL-1B inflam inh inactive.
`CC(C)(C)NC(=S)NNC(=O)[C@H]1C[C@@H]1c1ccccc1` gave DT40 TDP1 CPT inconclusive, Gal4-VP16 FLuc inactive, RORgamma inh 0.56µM, DT40 TDP1 no CPT inconclusive, ELG1 DNA repair inactive and IL-1B inflam inh inactive.
For O=C(COc1ccc(Cl)cc1)NCc1nnc(SCC(=O)N2CCCCCC2)o1 the results were DT40 TDP1 CPT inconclusive, Gal4-VP16 FLuc inactive[10 µM], RORgamma inh inactive, DT40 TDP1 no CPT inactive, ELG1 DNA repair inactive and IL-1B inflam inh inactive.
COc1ccc(NC(=O)CN2CCN(c3nc(-c4cccc(OC)c4)cs3)CC2)cc1 was read as DT40 TDP1 CPT inconclusive, Gal4-VP16 FLuc inconclusive, RORgamma inh inconclusive, DT40 TDP1 no CPT inconclusive, ELG1 DNA repair 12µM and IL-1B inflam inh inactive.
For O=C1CCCc2ccc3ccccc3c21 the results were DT40 TDP1 CPT inactive, DT40 TDP1 no CPT inactive and IL-1B inflam inh inactive.
Screening COc1ccc(S(=O)(=O)N(Cc2ccccc2)Cc2nc(-c3ccccc3)no2)cc1 returned DT40 TDP1 CPT 15µM, Gal4-VP16 FLuc inactive, RORgamma inh inactive, DT40 TDP1 no CPT 18µM, ELG1 DNA repair inactive and IL-1B inflam inh inactive.
`Cc1ccc(NCC(=O)N=Nc2c(O)n(C)c3ccccc23)cc1` gave DT40 TDP1 CPT inactive, Gal4-VP16 FLuc inactive, RORgamma inh inactive, DT40 TDP1 no CPT inactive, ELG1 DNA repair inactive and IL-1B inflam inh inactive.
